# TDP1 block: blocks human tyrosyl-DNA phosphodiesterase 1; 0.28% of 350,000 active; Potency, µM (series often up to 130 µM), most hits filed as inhibitors; AID 485290; Q9NUW8; recombinant TDP1, AlphaScreen DNA substrate cleavage; also: nearly all actives have a fitted effect of over 40% in size
# Target sequence (Q9NUW8 whole entry, looked up): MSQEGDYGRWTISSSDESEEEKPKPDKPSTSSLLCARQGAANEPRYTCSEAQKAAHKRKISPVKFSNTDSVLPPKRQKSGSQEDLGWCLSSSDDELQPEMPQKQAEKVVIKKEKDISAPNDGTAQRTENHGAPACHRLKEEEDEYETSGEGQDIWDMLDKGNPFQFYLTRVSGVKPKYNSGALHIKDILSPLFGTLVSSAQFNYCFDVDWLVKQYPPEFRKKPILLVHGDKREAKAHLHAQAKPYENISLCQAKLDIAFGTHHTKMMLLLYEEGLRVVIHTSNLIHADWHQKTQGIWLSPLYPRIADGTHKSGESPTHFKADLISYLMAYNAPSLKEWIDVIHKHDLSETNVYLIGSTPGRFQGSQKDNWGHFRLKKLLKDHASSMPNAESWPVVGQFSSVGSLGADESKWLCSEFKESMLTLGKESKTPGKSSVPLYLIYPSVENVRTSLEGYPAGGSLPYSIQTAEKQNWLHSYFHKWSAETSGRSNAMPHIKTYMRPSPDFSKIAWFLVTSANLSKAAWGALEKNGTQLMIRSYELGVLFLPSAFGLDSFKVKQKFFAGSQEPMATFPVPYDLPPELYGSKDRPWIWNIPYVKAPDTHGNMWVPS
#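 Signal: AlphaScreen proximity between streptavidin donor and anti-FITC acceptor beads on intact substrate. Reaction: Tdp1 1 nM, substrate 15 nM final, 5 min RT after 15 min compound preincubation.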
# CtBP-E1A blk: inhibitors of CtBP/E1A interaction; AlphaScreen GST-E1A/His-CtBP binding, 1536-well; hits give low values; activity change, % (test concentration not listed); 0.49% of 340,000 active; in the data active = activity change below about -65%; inconclusive = mostly about -30% to -63%
#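 Homogeneous bead-based format: GST-tagged E1A captured on glutathione donor beads, His-tagged CtBP on nickel acceptor beads; compounds precede bead addition by 2 h at 37 °C.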
# IL1B secr inh: blocks inflammasome-driven IL-1 beta release; THP-1 LPS/ATP IL-1B secretion, AlphaLISA, 16 h; hits give low values; activity change, % at 57.5 µM; 4.7% of 360,000 active; in the data active = activity change below about -50%; inconclusive = mostly about -30% to -49%
#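 Secreted IL-1B measured by AlphaLISA bead assay after 16 h compound exposure of THP-1 cells; compounds (final up to 57.5 uM) added 1 h before LPS (250 ng/mL) and ATP (1.25 mM) stimulation; lower signal means less secretion.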
# TDP1 cell noCPT: qHTS for Inhibitors of human tyrosyl-DNA phosphodiesterase 1 (TDP1): qHTS in cells in absence of CPT. DT40 Tdp1-/- hTDP1 cells, no CPT, ATP luminescence, 48 h. Potency, µM (top dose mostly 46.2 µM), usual class: inhibitors. 15% of 420,000 active; also: nearly all actives have a fitted effect of over 55% in size
#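 Camptothecin absent (DMSO only). Human TDP1-complemented DT40 knockout cells, 400 cells/well, 37 °C for minimum 48 hr; ATP measured via CellTiter-Glo, 30 min dark incubation, luminescence.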
# DT40 TDP1 CPT: DT40-hTDP1 cell growth loss with CPT; 12% of 420,000 active; chicken DT40 Tdp1-/-;hTDP1 cells + 20 nM CPT, ATP luminescence, 48 h; Potency, µM (top dose mostly 46.2 µM), actives largely listed as inhibitors; AID 686979; also: nearly all actives have a fitted effect of over 55% in size
#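 Chicken DT40 Tdp1-/- cells complemented with human TDP1, 400 cells/well, exposed to compounds plus 20 nM camptothecin for at least 48 h at 37 C; viability read as ATP content by CellTiter-Glo luminescence.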
# Six1-Eya2 inh: inhibitors of human Six1/Eya2 interaction; AID 651725; AlphaScreen GST-Six1/His-Eya2 binding, biochemical; hits give low values; 0.56% of 360,000 active; Q15475+O00167; activity change, % (concentration not given with the values); in the data active = activity change below about -65%; inconclusive = mostly about -30% to -63%
#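 AlphaScreen luminescence read after one hour at 37 °C in darkness. Pin-transferred compounds met GST-Six1 and His-Eya2 protein (5X stock 250 nM/500 nM) plus glutathione donor and Ni-chelate acceptor beads (5X, 50 ug/mL).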
# Hits are given with their value; n = inactive; u = inconclusive; x = no result shown. In the library only some 18% were active in any assay of this set; here they are far more common. Unless noted, calls follow the shape of the dose curve; as a rule, active = well fitted curve in the direction sought with a large enough effect; inconclusive = small, poorly fitted or top-dose-only effect, or another doubt; inactive = no such curve, though single readings can be large; an effect the other way counts as inactive or inconclusive.
SMILES,TDP1 block,CtBP-E1A blk,IL1B secr inh,TDP1 cell noCPT,DT40 TDP1 CPT,Six1-Eya2 inh
Nc1ccc(F)cc1F,n,x,x,x,x,x
Cc1ccsc1CN(C(=O)c1ccc(Br)cc1)C1CCS(=O)(=O)C1 (stereo not drawn),n,x,x,n,n,x
COc1ccc(NS(=O)(=O)c2ccc(-c3cnc(C4CC4)o3)cc2)cc1Cl,n,x,x,1.5µM,0.65µM,x
COc1ccc(Cl)cc1NC(=O)c1cnc(SC)nc1-c1ccccc1,n,x,x,u,u,x
CC(=O)Nc1ccc(NC(=O)c2nc(S(=O)(=O)Cc3ccc(F)cc3)ncc2Cl)cc1,n,x,x,0.41µM,0.73µM,x
C[C@H]1CN(C2CCCCC2)C(=O)[C@@H]1CC(=O)Nc1ccccc1,x,n,u,n,n,n
CN1c2ccccc2C2(C)CCCC3=Cc4cccc([N+](=O)[O-])c4OC312 (stereo not drawn),n,n,n,16.4µM,u,n
Cc1ccc(Nc2nc(N)c([N+](=O)[O-])c(NCc3ccccc3)n2)cc1,n,n,x,u,n,n
CC1CN(C(=O)CCC(=O)NCc2cccs2)c2cc(Cl)ccc2O1 (stereo not drawn),n,x,x,n,u,x
O=C(Cn1ccc2ccccc2c1=O)NCCC(=O)N1CCN(c2cccc(C(F)(F)F)c2)CC1,n,n,n,16.4µM,20.6µM,n
CC(C)(C)n1nnnc1C(c1cccnc1)N1CCN(c2cccc(C(F)(F)F)c2)CC1 (stereo not drawn),n,n,n,21µM,18µM,n
O=C(CNC(=O)c1ccccc1)Sc1ccccc1,x,n,n,18µM,u,n
CCOc1ccc(NC(=O)CSC2=Nc3ccccc3C3=NC(CCC(=O)NCc4ccccc4)C(=O)N23)cc1 (stereo not drawn),n,x,x,16.4µM,u,x
Cc1ccc(Nc2nc(Nc3ccc(Cl)cc3)nc(N3CCOCC3)n2)cc1,n,x,x,18µM,11µM,x
CN(C)c1ccc(-c2cc3ccccc3c(=O)o2)cc1,n,n,n,n,n,n
COc1ccc(N(CC(=O)N2CCCCCC2)S(=O)(=O)c2c(C)[nH]c(=O)[nH]c2=O)cc1,n,n,n,n,n,n
COC(=O)C1=C(C)N(Cc2ccccc2)C(=NCCc2c[nH]c3ccccc23)N[C@H]1c1cccc(F)c1,n,n,-50,2.6µM,5.2µM,n
N#CCc1ccc(NC(=O)c2ccc(CN3CCc4ccccc4C3)cc2)cc1,x,n,n,n,u,n
CCc1ccc2oc(C(=O)N3CCN(c4ccccc4OC)CC3)cc(=O)c2c1,x,n,n,9.2µM,5.17µM,n
C=CCN1C(=O)c2ccc(C(=O)N(C)CC(=O)Nc3ccccc3Cl)cc2C1=O,n,n,n,n,n,n
Cc1cc2nc(-c3ccccc3)c(Cc3ccccc3)n2c(C)c1Br,x,n,n,u,23µM,n
COc1ccc(NC(=O)c2oc3ccccc3c2NC(=O)c2ccco2)c(OC)c1,n,n,n,u,6.31µM,n
COc1ccc(/C=N/NC(=O)CCn2c3ccccc3c3ccccc32)cc1O,n,n,n,1.6µM,1.5µM,n
CCOC(=O)c1sc(NC(=O)c2c(-c3ccccc3)c(-c3ccccc3)nn(C)c2=O)nc1C,n,x,x,16µM,u,x
CSc1nc(N)nc2c1ncn2CC(=O)NCc1ccc2[nH]ccc2c1,n,n,n,u,u,n
CC(=O)Nc1ccc(OCc2cc(=O)n3ccccc3n2)cc1,n,x,x,n,n,x
COc1cc(N2C(=O)CSC23C(=O)N(Cc2cccc(F)c2)c2ccccc23)cc(OC)c1OC (stereo not drawn),n,x,x,x,x,x
O=C(N/N=C/c1ccncc1)c1cc(C2CC2)nc2ccccc12,n,n,n,u,n,n
CCOC(=O)c1cn2nc(N3CCCCC3)ccc2n1,x,n,n,n,n,n
COc1ccc(NS(=O)(=O)c2cccc3ccccc23)cc1,x,n,n,u,u,n
